This is an account of results in PubChem BioAssay (NCATS).

Test [1] deals with Calcium and integrin-binding protein 1 (Homo sapiens) (UniProt Q99828). Kind of test: Primary qHTS for Identification of Calcium Integrin Binding Protein 1 (CIB1) Competitor (AID 1508620).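 Further: GST tagged CIB1 binding a fluorescein labelled alphaIIb integrin peptide tracer; top concentration of the series differs between compounds.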 An outline of the steps:
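Fluorescence polarization competition: CIB1-GST (1 uM final) preincubated with compound 15 min at room temperature, then FITC-labeled alphaIIb peptide (100 nM final) added for another 15 min. Polarization read at Ex 480/Em 540.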

A short description of test [2]: Primary qHTS for small molecule stabilizers of the endoplasmic reticulum resident proteome: Secreted ER Calcium Modulated Protein (SERCaMP) assay (AID 1508630). An outline of the steps: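 GLuc-SERCaMP-expressing SH-SY5Y cells, pretreated 16 h with compound, are challenged with thapsigargin to empty ER calcium stores; after 4 h, coelenterazine is added directly to the medium and luminescence is imaged.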
(Quantitative high-throughput screening tests each substance at several concentrations.)

For test [3], the target named is Cytochrome P450 2D6 (Homo sapiens) (UniProt P10635). Put plainly: Cytochrome P450 family 2 subfamily D member 6 (CYP2D6) small molecule antagonists: luciferase biochemical (cell-free) qHTS assay (AID 1645840; active means well fitted curve in the direction sought with a large enough effect in the repeat runs; an effect the other way counts as inactive or inconclusive; further: nearly all actives have a fitted effect of over 55% in size; further: potency means the concentration at half of the fitted maximal effect). An outline of the steps:
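P450-Glo luminescent screen: recombinant CYP2D6 enzyme–proluciferin substrate mix preincubated with compound 10 min at room temperature, then NADPH regeneration added for 1 h at room temperature. Detection reagent added for 20 min; luciferin light read as relative luminescence units.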

The target in test [4] is Cytochrome P450 2C9 (Homo sapiens) (UniProt P11712). Kind of test: Cytochrome P450 family 2 subfamily C member 9 (CYP2C9) small molecule antagonists: luciferase biochemical (cell-free) qHTS assay (AID 1645842; active means well fitted curve in the direction sought with a large enough effect in the repeat runs; an effect the other way counts as inactive or inconclusive; further: nearly all actives have a fitted effect of over 55% in size; further: potency means the concentration at half of the fitted maximal effect). In a few lines:
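Luminescence, after 20 min with luciferin detection reagent, reflected CYP2C9 turnover during a 1 h NADPH-driven reaction at 37C. Enzyme-substrate mix contained 0.4% bovine serum albumin and was preincubated with compound 10 min at room temperature.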

The target in test [5] is Cytochrome P450 3A4 (Homo sapiens) (UniProt P08684). Put plainly: Cytochrome P450 family 3 subfamily A member 4 (CYP3A4) small molecule antagonists: luciferase qHTS assay (AID 1645841; active means well fitted curve in the direction sought with a large enough effect in the repeat runs; an effect the other way counts as inactive or inconclusive; further: nearly all actives have a fitted effect of over 45% in size). An outline of the steps: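 P450-Glo CYP3A4 enzyme with proluciferin substrate was preincubated with DMSO-dissolved compounds for 10 min at room temperature. NADPH regeneration solution started a 1 h reaction. Detection reagent stopped it, and luminescence was read after 20 min.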

Test [6] can be described thus: A High-Content qHTS Against Drug Library for the Identification of Small Molecules that Inhibit DYT1 Early Onset Primary Dystonia-Associated Cell Pathology (AID 1645839; calls by dose curve; further: series mostly up to about 46 µM). In a few lines:
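Readout: %pathology, the punctate EGFP-TorsinA distribution from imaging, as the primary channel and cell count as the toxicity counterscreen. HEK293 Flp-In cells expressing delE TorsinA were induced with tetracycline and treated with compound for 48 h.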

“And” between values parts separate entries of the source, which are not always exact repeats. Equal entries are not always repeated. Records with an inconclusive call do not appear. The source made the active and inactive calls. Unless noted, the call rests on the fitted dose curve; in most records, active means well fitted curve in the direction sought with a large enough effect; inconclusive means small, poorly fitted or top-dose-only effect, or another doubt; inactive means no such curve, though single readings can be large; an effect the other way counts as inactive or inconclusive.

Chain of Cytochrome P450 2C9 (Homo sapiens) (P11712 whole entry, looked up): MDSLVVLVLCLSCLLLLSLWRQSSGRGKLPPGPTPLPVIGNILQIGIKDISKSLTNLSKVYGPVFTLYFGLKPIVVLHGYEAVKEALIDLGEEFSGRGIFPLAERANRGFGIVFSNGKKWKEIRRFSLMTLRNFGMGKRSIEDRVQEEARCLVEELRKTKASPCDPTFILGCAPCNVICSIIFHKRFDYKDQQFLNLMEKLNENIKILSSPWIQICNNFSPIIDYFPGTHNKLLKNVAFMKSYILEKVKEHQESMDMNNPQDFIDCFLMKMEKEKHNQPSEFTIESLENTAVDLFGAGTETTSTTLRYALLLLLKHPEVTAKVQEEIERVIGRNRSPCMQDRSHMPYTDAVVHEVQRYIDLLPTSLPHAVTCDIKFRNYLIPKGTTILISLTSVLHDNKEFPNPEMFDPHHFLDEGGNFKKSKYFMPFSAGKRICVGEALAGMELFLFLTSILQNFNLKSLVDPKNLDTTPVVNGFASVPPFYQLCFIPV
Chain of Cytochrome P450 2D6 (Homo sapiens) (P10635 whole entry, looked up): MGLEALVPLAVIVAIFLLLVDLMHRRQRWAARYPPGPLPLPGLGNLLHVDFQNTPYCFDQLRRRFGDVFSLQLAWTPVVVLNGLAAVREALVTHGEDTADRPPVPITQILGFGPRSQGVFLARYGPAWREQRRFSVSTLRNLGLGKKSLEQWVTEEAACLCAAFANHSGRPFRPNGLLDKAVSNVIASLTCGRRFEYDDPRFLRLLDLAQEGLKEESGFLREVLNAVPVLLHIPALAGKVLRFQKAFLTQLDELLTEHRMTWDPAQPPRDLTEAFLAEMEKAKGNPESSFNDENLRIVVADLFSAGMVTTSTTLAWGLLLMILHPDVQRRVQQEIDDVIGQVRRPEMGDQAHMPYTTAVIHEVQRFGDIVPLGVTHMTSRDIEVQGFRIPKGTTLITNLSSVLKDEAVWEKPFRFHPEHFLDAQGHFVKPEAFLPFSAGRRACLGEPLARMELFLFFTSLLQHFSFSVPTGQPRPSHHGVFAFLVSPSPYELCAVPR
Chain of Calcium and integrin-binding protein 1 (Homo sapiens) (Q99828 whole entry, looked up): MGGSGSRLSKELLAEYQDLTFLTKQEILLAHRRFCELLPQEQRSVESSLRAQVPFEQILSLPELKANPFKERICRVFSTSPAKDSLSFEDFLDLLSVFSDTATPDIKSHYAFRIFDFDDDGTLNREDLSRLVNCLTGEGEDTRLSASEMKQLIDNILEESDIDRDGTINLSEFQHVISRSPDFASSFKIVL
Chain of Cytochrome P450 3A4 (Homo sapiens) (P08684 whole entry, looked up): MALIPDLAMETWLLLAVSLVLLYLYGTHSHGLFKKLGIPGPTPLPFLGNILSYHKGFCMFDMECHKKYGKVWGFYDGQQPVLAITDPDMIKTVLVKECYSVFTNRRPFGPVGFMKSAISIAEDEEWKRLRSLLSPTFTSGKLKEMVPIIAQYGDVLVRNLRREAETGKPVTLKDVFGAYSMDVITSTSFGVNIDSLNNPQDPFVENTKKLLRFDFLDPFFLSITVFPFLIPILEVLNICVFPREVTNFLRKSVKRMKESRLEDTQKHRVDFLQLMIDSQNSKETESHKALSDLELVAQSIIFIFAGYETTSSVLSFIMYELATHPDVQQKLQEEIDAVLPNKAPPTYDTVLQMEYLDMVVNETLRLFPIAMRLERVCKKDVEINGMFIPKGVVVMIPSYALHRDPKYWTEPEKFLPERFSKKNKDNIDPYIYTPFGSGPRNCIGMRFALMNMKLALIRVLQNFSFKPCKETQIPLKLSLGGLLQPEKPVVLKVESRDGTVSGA

In the case of `COc1ccc2c(Oc3ccc(NC(=O)c4c(C)n(CC(C)(C)O)n(-c5ccccc5)c4=O)nc3)ccnc2c1`, the Potency entry in test [1], in test [2] and in test [3] was “inactive” each time. The Potency in test [4] is 19 µM (active).
With `O=c1c(-c2ccc(O)cc2)coc2cc(OC3O[C@H](CO)[C@H](O)[C@H](O)[C@H]3O)cc(O)c12` (stereo not given in full), the Potency entry in test [1], in test [2] and in test [4] was “inactive” throughout. The Potency in test [3] was 30.1 µM (active).
In the case of `Cc1nc(N)sc1-c1ccnc(Nc2ccc(N3CCOCC3)cc2)n1`, the Potency entry in test [1], in test [2] and in test [3] was “inactive” in each case. The Potency in test [4] was 6.01 µM (active).
Regarding `NC(=O)c1cccc(-c2cc(Nc3ccc(OC(F)(F)F)cc3)ncn2)c1`, the Potency result in test [1] and in test [2] was “inactive” throughout. For the same molecule, the values for the Potency in test [3] and in test [4] were 26.8 µM (active) and 15.1 µM (active), respectively.
`O=c1c(-c2ccc(O)cc2)coc2cc(O)ccc12`: the Potency result in test [1], in test [2] and in test [3] was “inactive” in each case. Also, in test [4], the Potency was 0.213 µM (active).
As for `CC(C)n1nc(-c2ccc3oc(N)nc3c2)c2c(N)ncnc21`, the Potency entry in test [1], in test [2] and in test [3] was “inactive” each time.
With `CCS(=O)(=O)N1CC(CC#N)(n2cc(-c3ncnc4[nH]ccc34)cn2)C1`, the Potency result in test [1], in test [2], in test [3] and in test [4] was “inactive” each time.
With `O=C(CCCCCCC(=O)Nc1ccccc1)NO`, the Potency result in test [1], in test [2] and in test [4] was “inactive” throughout. Further, in test [3], the Potency is 4.9 µM (active).
`COCCOC(=O)C1=C(C)NC2=C(C(=O)CC(c3ccccc3OC)C2)C1c1cccc(O)c1` (stereo not given): the Potency result in test [1] and in test [2] was “inactive” in each case. The Potency is 10.7 µM (active) in test [3] and 1.69 µM (active) in test [4].
With `COc1cc2ncnc(-n3nc(-c4ccccn4)nc3N)c2cc1OC`, the Potency result in test [1] and in test [2] was “inactive” throughout. Further, the Potency in test [3] is 7.56 µM (active).
In the case of `CCCCCCCCCCCC1=C(O)C(=O)C=C(O)C1=O`, the Potency result in test [1], in test [2] and in test [3] was “inactive” throughout. For the same molecule, the result in test [5] was inactive.
With `C[N+](C)(C)CCCCCC[N+](C)(C)C`, the Potency entry in test [1], in test [2], in test [6], in test [3] and in test [4] was “inactive” in each case.
Regarding `Cc1ccc(Nc2cc(-c3cccc(N4C(=O)c5ccccc5C4=O)c3)ncn2)cc1NS(C)(=O)=O`, the Potency result in test [1], in test [2] and in test [3] was “inactive” throughout. Further, the Potency in test [4] is 1.07 µM (active).
With `COc1ccccc1N1CCN(CCCNc2cc(=O)n(C)c(=O)n2C)CC1`, the Potency result in test [1], in test [2], in test [6] and in test [4] was “inactive” throughout.
As to `O=C(Nc1ccccc1Br)N[C@@H]1CCN(c2ccc(C(F)(F)F)cn2)C1`, the Potency entry in test [1] and in test [2] was “inactive” throughout. The Potency is 15.1 µM (active) in test [3] and 23.9 µM (active) in test [4].
For the molecule `Clc1ccc(-c2nc3sccn3c2C=NOCc2ccc(Cl)c(Cl)c2)cc1`, the Potency result in test [1], in test [2] and in test [3] was “inactive” throughout. Besides, the Potency in test [4] was 3.79 µM (active).
Consider `COc1cccc2c1CCCC2CCCN1CCN(C2CCCCC2)CC1` (stereo not given), for which the Potency result in test [1], in test [2] and in test [4] was “inactive” in each case. Besides, the Potency in test [3] is 2.13 µM (active). Moreover, the molecule was classed as inactive in test [5].
Consider `CCOc1ccc(Nc2nc(-c3c(C)nc4ccccn34)cs2)cc1`, for which the Potency result in test [1] and in test [2] was “inactive” in each case. Moreover, the Potency is 15.1 µM (active) in test [3] and 13.5 µM (active) in test [4].
On to `CN[C@@H](C)C(=O)N[C@H]1CN(C(=O)CC(C)C)CC[C@H]2CC[C@@H](C(=O)NC(c3ccccc3)c3ccccc3)N2C1=O`, for which the Potency entry in test [1], in test [2], in test [3] and in test [4] was “inactive” each time.
Take `CCOC(=O)C1=C(N)Oc2ccc(Br)cc2C1C(C#N)C(=O)OCC` (stereo not given): the Potency result in test [1] and in test [2] was “inactive” throughout. Besides, the Potency was 13.5 µM (active) and 16.9 µM (active) and 23.9 µM (active) in test [3]; 6.01 µM (active) and 12 µM (active) and 10.7 µM (active) in test [4].
As to `CS(=O)c1ccc(-c2nc(-c3ccc(F)cc3)c(-c3ccncc3)[nH]2)cc1` (stereo not given), the Potency result in test [1] and in test [2] was “inactive” each time. Moreover, the Potency in test [3] is 6.74 µM (active); in test [4], 0.952 µM (active).
For the molecule `O=c1cc(-c2ccc(O)cc2)oc2cc(O)cc(O)c12`, the Potency entry in test [1] and in test [2] was “inactive” in each case. Moreover, the Potency in test [3] was 12 µM (active); in test [4], 21.3 µM (active).
Turning to `O=C(O)CCc1nc(-c2ccccc2)c(-c2ccccc2)o1`, the Potency entry in test [1], in test [6], in test [3] and in test [4] was “inactive” each time.
Turning to `CC(C)(C)NC(=O)Nc1cccc(Nc2ncc(F)c(NC(C)(C)CO)n2)c1`, the Potency result in test [1] and in test [2] was “inactive” throughout. In addition, the Potency in test [4] was 23.9 µM (active).
As to `CC(=O)c1ccc(S(=O)(=O)NC(=O)NC2CCCCC2)cc1`, the Potency result in test [1], in test [6] and in test [3] was “inactive” in each case.
Regarding `CN(C)c1cc(NC(=O)CNC(C)(C)C)c(O)c2c1C[C@@H]1C[C@H]3[C@H](N(C)C)C(=O)C(C(N)=O)=C(O)[C@@]3(O)C(=O)C1=C2O`, the Potency entry in test [1], in test [6] and in test [4] was “inactive” each time.
Consider `COCCOc1nc(-c2ccc(Cl)c(Cl)c2)n(-c2ccc(NC(=O)CCl)cc2)n1`, for which the Potency entry in test [1] was “inactive”. For the same molecule, the Potency was 0.756 µM (active) in test [3] and 4.77 µM (active) in test [4].
Regarding `C[C@H](NC(=O)c1sccc1OCc1ccc(Cl)cc1)c1ccccc1`, the Potency result in test [1] and in test [2] was “inactive” in each case. Moreover, in test [4], the Potency is 0.952 µM (active).
On to `O=C1Nc2ccc(Cl)cc2C(C#CC2CC2)(C(F)(F)F)O1` (stereo not given), for which, in test [1], the Potency entry was “inactive”. Also, the values for the Potency in test [3] and in test [4] were 16.9 µM (active) and 12 µM (active), respectively.
